High-throughput results deposited in PubChem BioAssay by several laboratories.
GC-B act: human GC-B receptor activators, primary screen, HEK293 GC-B cells, cGMP TR-FRET, EC30 CNP. activation, % at 10 µM. 0.11% of 370,000 active. Atrial natriuretic peptide receptor 2 (Homo sapiens), P20594. 0% at EC30 CNP, 100% saturating CNP;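 active = activation at 10 µM reaching about 35% in either raw or pattern-adjusted values, limit read from the data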
ADAM10 inh: human ADAM10 inhibitors, primary screen, biochemical, QFRET, HTS; recombinant ADAM10, EDANS/DABCYL FRET peptide cleavage, 3 h; 0.62% of 370,000 active; AID 720582, 2013; inhibition, % at 7 µM;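 active = inhibition above a per-campaign cutoff equal to the mean of compounds falling between control-based bounds plus 3 SD, cut at about 20% in these data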
Target sequence (O14672 214-748 limits assumed): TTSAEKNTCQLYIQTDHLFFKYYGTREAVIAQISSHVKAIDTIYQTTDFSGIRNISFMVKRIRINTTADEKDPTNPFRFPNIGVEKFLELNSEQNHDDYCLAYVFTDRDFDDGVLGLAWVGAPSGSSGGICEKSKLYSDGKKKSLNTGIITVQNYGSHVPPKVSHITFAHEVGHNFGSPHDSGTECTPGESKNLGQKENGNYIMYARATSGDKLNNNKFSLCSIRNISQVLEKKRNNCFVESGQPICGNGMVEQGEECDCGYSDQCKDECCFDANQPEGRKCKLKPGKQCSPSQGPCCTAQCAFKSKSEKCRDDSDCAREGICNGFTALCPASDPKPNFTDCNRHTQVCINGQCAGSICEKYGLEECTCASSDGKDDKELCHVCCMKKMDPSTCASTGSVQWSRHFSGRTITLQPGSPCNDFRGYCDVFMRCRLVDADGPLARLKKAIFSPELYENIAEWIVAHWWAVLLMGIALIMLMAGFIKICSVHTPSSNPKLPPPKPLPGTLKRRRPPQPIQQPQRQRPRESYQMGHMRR
GC-A act: GC-A stimulated cGMP production enhancers – HEK293 GC-A cells, cGMP TR-FRET, EC30 ANP, primary screen; 0% at EC30 ANP, 100% saturating ANP; activation, % at 10 µM; 0.14% of 370,000 active; AID 1671463, 2021; in the data active = activation above about 40%
ADAM17 inh: ADAM17 inhibitors, primary screen, biochemical, QFRET | inhibition, % at 6.95 µM | AID 720648, 2013 | recombinant ADAM17, EDANS/DABCYL FRET peptide cleavage | 0.83% of 370,000 active | Disintegrin and metalloproteinase domain-containing protein 17 (Homo sapiens), P78536;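 active = inhibition above the mean of compounds lying between control limits plus 3 SD, set per campaign, cut at about 8.5% in these data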
proKLK7 act: proKLK7 zymogen activators, primary screen, biochemical, fluorescence intensity; Kallikrein-7 (Homo sapiens), P49862; purified proKLK7, EDANS-DABCYL substrate fluorescence; 100% is mature enzyme control, 0% vehicle; activation, % at 7 µM; 0.9% of 370,000 active; AID 652039, 2013;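 active = activation above the mean of all tested compounds plus 3 SD, computed per campaign excluding outliers beyond control limits, cut at about 13% in these data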
proKLK7 act conf: proKLK7 zymogen activators, confirmation, biochemical, fluorescence intensity, triplicate. shares compounds with proKLK7 act. purified proKLK7, EDANS-DABCYL substrate fluorescence; scaled: vehicle 0, mature enzyme 100. activation, % at 7 µM. 68% of 3,200 active. AID 686949, 2013;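 active = activation, as change over the incubation, above the mean of all tested compounds plus 3 SD, cut at about 13% in these data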
EDANS-DABCYL int: EDANS-DABCYL substrate optical interference, artefact control for kallikrein-7 zymogen activator project, biochemical, fluorescence intensity, high throughput; shares compounds with proKLK7 act; no enzyme, 4 h; solvent 0%, active enzyme control 100%; activation, % at 7 µM; 80% of 3,200 active; AID 686952, 2013;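 active = activation above the all-compound mean plus 3 SD, ignoring values outside control-based bounds, cut at about 4.8% in these data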;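 also: value is the 4 h activation minus the activation read at time zero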
EDANS interf: optically interferes with EDANS-DABCYL fluorescence, kallikrein-7 activator counter-screen | 20% of 250 active | shares compounds with proKLK7 act | EC50, µM | EDANS-DABCYL peptide fluorescence interference, no enzyme;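 active = compounds that raise the fluorescence signal in this interference counterscreen, with EC50 at or below 10 µM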;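 also: intact quenched peptide substrate alone read at 355 nm excitation and 520 nm emission; signal is fluorescence gain from T0 to T4 after four hours at room temperature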
Hits are given with their value. In the library only some 2.2% were active in any assay of this set; here they are far more common.

How did CC(C)N1Cc2nnn(Cc3ccccc3)c2-c2ccccc2S1(=O)=O do in these assays?
GC-B act: inactive; ADAM10 inh: inactive; GC-A act: inactive; ADAM17 inh: inactive; proKLK7 act: inactive

How did COc1cc(OC)c(/C=N/n2c(C)nnc2C)c(OC)c1 do in these assays?
GC-B act: inactive; ADAM10 inh: inactive; GC-A act: inactive; ADAM17 inh: inactive; proKLK7 act: 16; proKLK7 act conf: inactive; EDANS-DABCYL int: inactive

How did COC(=O)C1=CN(CC2CCCO2)C=C(C(=O)OC)C1c1ccsc1 (configuration not stated) do in these assays?
GC-B act: inactive; ADAM10 inh: inactive; GC-A act: inactive; ADAM17 inh: inactive; proKLK7 act: 27.4; proKLK7 act conf: 33.7; EDANS-DABCYL int: 18.3; EDANS interf: inactive

Results for Cc1ccc(-n2c(SCC(=O)Nc3ccccc3-c3ccccc3)nnc2-c2cccnc2)cc1 ?
GC-B act: inactive; ADAM10 inh: inactive; GC-A act: inactive; ADAM17 inh: inactive; proKLK7 act: inactive

How did O=C(NCc1cccnc1)c1cccn2c(=O)c3sccc3nc12 do in these assays?
GC-B act: inactive; ADAM10 inh: inactive; GC-A act: inactive; ADAM17 inh: inactive; proKLK7 act: 19; proKLK7 act conf: 67; EDANS-DABCYL int: 74

Results for O=C(c1nc2n(n1)C(c1ccc(Cl)cc1)C=C(c1ccccc1)N2)N1CCOCC1 (configuration not stated) ?
GC-B act: inactive; ADAM10 inh: inactive; GC-A act: inactive; ADAM17 inh: inactive; proKLK7 act: 54; proKLK7 act conf: inactive; EDANS-DABCYL int: inactive

How did C[C@H](NC(=O)c1nc[nH]c1C(=O)N[C@@H](C)C(=O)OCc1ccccc1)C(=O)OCc1ccccc1 do in these assays?
GC-B act: inactive; ADAM10 inh: inactive; GC-A act: inactive; ADAM17 inh: inactive; proKLK7 act: inactive

Results for CCCCNC[C@@]12CO[C@H](c3ccc(Cl)cc3)N1[C@@H](c1ccc(Cl)cc1)SC2 ?
GC-B act: inactive; ADAM10 inh: inactive; GC-A act: inactive; ADAM17 inh: inactive; proKLK7 act: inactive

How did COc1ccc(C2CC(c3cccs3)=Nc3ccccc3S2)cc1 (configuration not stated) do in these assays?
GC-B act: inactive; ADAM10 inh: inactive; GC-A act: inactive; ADAM17 inh: inactive; proKLK7 act: 40; proKLK7 act conf: inactive; EDANS-DABCYL int: inactive

Results for CCc1cc(=O)oc2c3c(cc(OCC(=O)NCCCC(=O)O)c12)OC(C)(C)CC3 ?
GC-B act: inactive; ADAM10 inh: inactive; GC-A act: inactive; ADAM17 inh: inactive; proKLK7 act: 29; proKLK7 act conf: 65; EDANS-DABCYL int: 65

What do the screens show for `COC(=O)[C@]12C[C@H](CC(=O)NCC3CCCCC3)C(=O)N(Cc3ccc(Cl)cc3Cl)C1=C[C@H](C(C)(C)C)O[C@@H]2C`?
GC-B act: inactive; ADAM10 inh: inactive; GC-A act: inactive; ADAM17 inh: inactive; proKLK7 act: inactive

Results for Cc1oc2c(CN3CCCC3)c(O)ccc2c(=O)c1-c1ccccc1 ?
GC-B act: inactive; GC-A act: inactive

What do the screens show for `CCn1c(SCC(=O)Nc2cccc3ccccc23)nnc1-c1cccs1`?
GC-B act: inactive; ADAM10 inh: inactive; GC-A act: inactive; ADAM17 inh: inactive; proKLK7 act: inactive

Results for O=C(COC(=O)c1cc(Cl)ccc1O)Nc1ccc2c(c1)OCCO2 ?
GC-B act: inactive; ADAM10 inh: inactive; GC-A act: inactive; ADAM17 inh: inactive; proKLK7 act: 19; proKLK7 act conf: 19; EDANS-DABCYL int: 16

Results for C=CCn1c(-c2ccc(OC)cc2)nc2ccccc21 ?
GC-B act: inactive; ADAM10 inh: inactive; GC-A act: inactive; ADAM17 inh: inactive; proKLK7 act: inactive

How did O=C(NCCc1ccccc1)OCc1cn(Cc2ccccc2C(F)(F)F)nn1 do in these assays?
GC-B act: inactive; ADAM10 inh: inactive; GC-A act: inactive; ADAM17 inh: inactive; proKLK7 act: inactive

What do the screens show for `COc1ccc(C[N+]2=C(N)NC3=C4CCCCC4n4c(=O)n(-c5ccccc5)c(=O)n4C3C2)c(OC)c1` (configuration not stated)?
GC-B act: inactive; ADAM10 inh: inactive; GC-A act: inactive; ADAM17 inh: inactive; proKLK7 act: inactive

How did COCCN1C=C(C(=O)OC)C(c2ccc(Cl)cc2)C(C(=O)OC)=C1 do in these assays?
GC-B act: inactive; ADAM10 inh: inactive; GC-A act: inactive; ADAM17 inh: inactive; proKLK7 act: 31; proKLK7 act conf: inactive; EDANS-DABCYL int: inactive

What do the screens show for `O=c1c(-c2ccccc2Cl)coc2c(CN3CCCCC3)c(O)ccc12`?
GC-B act: inactive; ADAM10 inh: inactive; GC-A act: inactive; ADAM17 inh: inactive; proKLK7 act: 60; proKLK7 act conf: 74; EDANS-DABCYL int: 74

How did COC(=O)C1=CN(Cc2ccc(OC)c(OC)c2)C=C(C(=O)OC)C1c1cccc(O)c1 do in these assays?
GC-B act: inactive; ADAM10 inh: inactive; GC-A act: inactive; ADAM17 inh: inactive; proKLK7 act: 16.6; proKLK7 act conf: inactive; EDANS-DABCYL int: inactive

Results for COc1cc2cnc(-c3ccccc3)c(C(=O)c3ccc(F)cc3)c2cc1OC ?
GC-B act: inactive; ADAM10 inh: inactive; GC-A act: inactive; ADAM17 inh: inactive; proKLK7 act: inactive

Results for CCC1(C)Cc2ccccc2-c2nc(NCCO)[nH]c(=O)c21 (configuration not stated) ?
GC-B act: inactive; ADAM10 inh: inactive; GC-A act: inactive; ADAM17 inh: inactive; proKLK7 act: 22.5; proKLK7 act conf: inactive; EDANS-DABCYL int: inactive

How did CCOC(=O)c1cccc(NC(=O)CN(C)S(=O)(=O)c2cc(OC)ccc2OC)c1 do in these assays?
GC-B act: inactive; ADAM10 inh: inactive; GC-A act: inactive; ADAM17 inh: inactive; proKLK7 act: inactive

Results for COC(=O)c1cccc(Cn2ccc3ccc(-c4ccc5ccn(Cc6cccc(C(=O)OC)c6)c5c4)cc32)c1 ?
GC-B act: inactive; ADAM10 inh: inactive; GC-A act: inactive; ADAM17 inh: inactive; proKLK7 act: inactive

Results for COc1cc(NC(=O)COc2ccccc2Cl)ccc1NC(=O)c1cccs1 ?
GC-B act: inactive; ADAM10 inh: inactive; GC-A act: inactive; ADAM17 inh: inactive; proKLK7 act: 63; proKLK7 act conf: 15; EDANS-DABCYL int: 8.8; EDANS interf: 8.6
